Only some compounds are listed: those with a hit (about 4.8% of all), similar ones and a draw of the others.
SMARCA2 activ – SMARCA2 function activation, primary screen. MG213 cells, MMTV-luciferase reporter, dexamethasone, overnight. activation, % at 9.1 µM. 370,000 tested, 1% active; in the data active means activation above about 7.8%;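 further: 0% = vehicle wells and 100% = reference activator wells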
DAX1 inh-1 – DAX1 (NR0B1) inhibition, primary screen. HEK293T StAR-luciferase reporter, SF-1/DAX-1 repression relief. inhibition, % at 6.8 µM. 370,000 tested, 1.1% active;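 active means inhibition above the mean over all tested compounds plus 3 SD, cut at about 3.6% in these data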;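 further: 0% = DAX-1 cells with DMSO and 100% = cells lacking DAX-1 with DMSO; higher inhibition means more luminescence from relief of DAX-1 repression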
hgDAF12 agonist – hgDAF-12 agonism, primary luciferase screen; HEK293 GAL4-hgDAF12 UAS-luciferase reporter, agonist luminescence; normalized to butyrate control; activation, % at 6.8 µM; 370,000 tested, 1.8% active; AID 687014;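 active means activation above a cutoff set at the mean of all screened compounds plus 3 SD, cut at about 10% in these data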;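 further: 0% = DMSO wells and 100% = sodium butyrate wells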
DAX1 inh-2 – NR0B1 (DAX1) inhibition; P51843; HEK293 Gal4-DAX1 luciferase reporter, luminescence; inhibition, % at 6.75 µM; 340,000 tested, 0.99% active; AID 504766;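 active means inhibition above the mean over all tested compounds plus 3 SD, cut at about 4.2% in these data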;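 further: 0% = DAX1-transfected cells with DMSO and 100% = empty-vector control cells with DMSO; inhibition shows as a rise in luminescence from relieved DAX1 repression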
Target sequence (P51843 207-470 limits assumed): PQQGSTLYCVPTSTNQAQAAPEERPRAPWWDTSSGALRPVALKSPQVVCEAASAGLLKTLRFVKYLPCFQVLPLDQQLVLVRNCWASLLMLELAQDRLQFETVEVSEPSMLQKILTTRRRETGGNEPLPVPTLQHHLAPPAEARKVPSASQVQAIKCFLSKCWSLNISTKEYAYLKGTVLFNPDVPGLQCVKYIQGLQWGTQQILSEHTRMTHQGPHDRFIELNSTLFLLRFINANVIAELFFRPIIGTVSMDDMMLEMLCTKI
ssDAF-12 act – activates DAF-12 receptor from parasite S. stercoralis; activation, % at 6.8 µM; 370,000 tested, 1% active; AID 652126; HEK293 ssDAF-12/GRIP1 lit1-tk-luc reporter, luminescence; % of 3 µM dafachronic acid response;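 active means activation above the mean over all tested compounds plus 3 SD, cut at about 0.9% in these data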;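 further: 0% = DMSO-only wells and 100% = 3 µM delta7-dafachronic acid wells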
hcDAF-12 act – activators of H. contortus DAF-12 nuclear receptor; HEK293 hcDAF-12 lit1-tk-luc reporter, luminescence; 0% DMSO, 100% Δ7-dafachronic acid; activation, % at 6.8 µM; 370,000 tested, 1.4% active;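 active means activation above the mean of all tested compounds plus 3 SD, cut at about 5.5% in these data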;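 further: 100% = response to 3 µM Δ7-dafachronic acid high control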
* marks the source's active call; other numbers are inactive results.

How did O=C(O)c1ccc(Nc2nc(-c3ccccc3)c3ccccc3n2)cc1 do in these assays?
SMARCA2 activ: 0; DAX1 inh-1: 0; hgDAF12 agonist: 5; DAX1 inh-2: -1; ssDAF-12 act: -1; hcDAF-12 act: 0

How did CCCCc1ccc(NC(=O)C(C)CC)cc1 (configuration not stated) do in these assays?
SMARCA2 activ: 2; DAX1 inh-1: 1; hgDAF12 agonist: 5; DAX1 inh-2: 4.4*; ssDAF-12 act: -2; hcDAF-12 act: 0

How did CCOC(=O)c1[nH]c(C)c(C(=O)Nc2ccc(C)c(Cl)c2)c1C do in these assays?
SMARCA2 activ: 1; DAX1 inh-1: 0; hgDAF12 agonist: 2; DAX1 inh-2: 0; ssDAF-12 act: -2; hcDAF-12 act: -2

How did C[C@@H]1CCCCO[C@@H](CN(C)C(=O)Nc2ccc3c(c2)OCO3)[C@@H](C)CN([C@H](C)CO)C(=O)c2cc(N(C)C)ccc2O1 do in these assays?
SMARCA2 activ: -4; DAX1 inh-1: 0; hgDAF12 agonist: 0; DAX1 inh-2: 4.3*; ssDAF-12 act: -1; hcDAF-12 act: 0

How did CCc1cc2c(=O)c(-c3nc4ccccc4[nH]3)coc2c(CN2CCCCC2C)c1O (configuration not stated) do in these assays?
SMARCA2 activ: 0; DAX1 inh-1: -1; hgDAF12 agonist: 0; DAX1 inh-2: 4.6*; ssDAF-12 act: -2; hcDAF-12 act: -1

Results for Cc1ccc(NC(=O)CN2CCC(NC(=O)Cc3ccccc3)CC2)c(C)c1 ?
SMARCA2 activ: 1; DAX1 inh-1: 0; hgDAF12 agonist: 2; DAX1 inh-2: 2; ssDAF-12 act: 1.2*; hcDAF-12 act: -1

How did O=C(NC(=S)NCc1cccnc1)c1cc2ccccc2o1 do in these assays?
SMARCA2 activ: 2; DAX1 inh-1: -1; hgDAF12 agonist: 4; DAX1 inh-2: 0; ssDAF-12 act: -1; hcDAF-12 act: 0

Results for C[C@H](NC(=O)Nc1cccc(C(F)(F)F)c1)C(=O)O ?
SMARCA2 activ: -2; DAX1 inh-1: 0; hgDAF12 agonist: -2; DAX1 inh-2: 0; ssDAF-12 act: -1; hcDAF-12 act: -1

How did O=C(CSC(=S)N1CCOCC1)Nc1nc(-c2ccccc2)c(-c2ccccc2)o1 do in these assays?
SMARCA2 activ: -2; DAX1 inh-1: 1; hgDAF12 agonist: 1; DAX1 inh-2: 5.6*; ssDAF-12 act: -1; hcDAF-12 act: 0

How did Cc1nc(-c2c(C(=O)NNC(=O)Nc3c(C)cccc3C)noc2C)cs1 do in these assays?
SMARCA2 activ: -3; DAX1 inh-1: 0; hgDAF12 agonist: -4; DAX1 inh-2: 2; ssDAF-12 act: -2; hcDAF-12 act: -1

How did Cc1cc2nc(C3CCCCC3)c(Cc3ccsc3)n2c(C)c1Br do in these assays?
SMARCA2 activ: -2; DAX1 inh-1: -2; hgDAF12 agonist: 2; ssDAF-12 act: -1; hcDAF-12 act: 1

What do the screens show for `CCOC(=O)[C@H]1[C@H]2COc3ccc(Br)cc3[C@H]2N2C(=O)CN(CCc3c[nH]c4ccccc34)C(=O)[C@@]12C`?
SMARCA2 activ: -5; DAX1 inh-1: 0; hgDAF12 agonist: -1; DAX1 inh-2: 0; ssDAF-12 act: 0.9*; hcDAF-12 act: 2

Results for COc1ccc(C(Nc2ccccn2)c2c(NC(=O)c3ccco3)sc(C)c2C)cc1 (configuration not stated) ?
SMARCA2 activ: 2; DAX1 inh-1: 0; hgDAF12 agonist: 3; DAX1 inh-2: 0; ssDAF-12 act: 0; hcDAF-12 act: 1

How did CCC(C(=O)Nc1c(C)cccc1C)n1c(-c2cnc(C)cn2)nc2ccccc21 (configuration not stated) do in these assays?
SMARCA2 activ: 0; DAX1 inh-1: -1; hgDAF12 agonist: -2; ssDAF-12 act: -1; hcDAF-12 act: 0

Results for Clc1ccccc1OCCCn1ccnc1 ?
SMARCA2 activ: -1; DAX1 inh-1: 0; hgDAF12 agonist: 0; DAX1 inh-2: 3; ssDAF-12 act: 1.4*; hcDAF-12 act: -2

Results for COC(=O)CCN(C(=O)c1cccc(OC(C)=O)c1)c1ccccn1 ?
SMARCA2 activ: -5; DAX1 inh-1: 0; hgDAF12 agonist: 0; DAX1 inh-2: 4.5*; ssDAF-12 act: -1; hcDAF-12 act: 0

Results for COc1ccc(C(=O)CSc2nc(C)cc(=O)[nH]2)cc1 ?
SMARCA2 activ: 2; DAX1 inh-1: 0; hgDAF12 agonist: 1; DAX1 inh-2: 0; ssDAF-12 act: -1; hcDAF-12 act: 1
